target: RUNX1 (UniProt Q01196); assay: RUNX1 binding intensity (PBM fluorescence), RUNX1 alone (arbitrary fluorescence units); higher = stronger binding; conditions: RUNX1 concentration 2 nM; ETS1 concentration 0 nM
Method: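 Cooperative gcPBM on 36-bp genomic probes with neighbouring ETS1 and RUNX1 sites. Recombinant human RUNX1 (2 nM) was incubated alone or with ETS1 (25 nM) and detected with anti-RUNX1 antibody plus Alexa488 secondary. Values are medians over 4 replicate spots; the RUNX1+ETS1 data were normalised to the RUNX1-only data. The probes sit in constant array flanks that are not printed.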
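Also: Full-length recombinant human RUNX1 bound to double-stranded 36-bp genomic probes on a high-density microarray, scored as Alexa488 fluorescence per spot via anti-RUNX1 antibody, median of four replicate spots.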

Sequence of RUNX1 (Q01196 whole entry): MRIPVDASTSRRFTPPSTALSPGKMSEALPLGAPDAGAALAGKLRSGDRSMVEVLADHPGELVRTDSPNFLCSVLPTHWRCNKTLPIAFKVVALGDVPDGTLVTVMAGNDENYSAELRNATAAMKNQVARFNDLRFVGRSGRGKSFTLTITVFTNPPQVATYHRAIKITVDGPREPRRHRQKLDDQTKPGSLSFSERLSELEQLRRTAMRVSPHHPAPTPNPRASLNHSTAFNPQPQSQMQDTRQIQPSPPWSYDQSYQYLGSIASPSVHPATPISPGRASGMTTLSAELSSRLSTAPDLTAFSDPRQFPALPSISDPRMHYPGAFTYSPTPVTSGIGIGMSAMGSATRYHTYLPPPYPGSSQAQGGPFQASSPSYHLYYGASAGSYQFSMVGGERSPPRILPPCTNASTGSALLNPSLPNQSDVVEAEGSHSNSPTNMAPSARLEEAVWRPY

Sequence | RUNX1 binding intensity
CCCGCTCACGCCGGAAGTGGTTTGCGTTTTCAAGAT | 741
GAAAGGGTTCATCCAGGAAACCACAACCCAGTGCCG | 1440
CACCTGGCCCGGACGGCTGCGGTCTGGAGGGCTGTC | 1650
CTAGGCCACCGGAAGTCTCCGCAGTGGTTTTGCAAA | 762
AGCTCAATTTCCTGGCGTGTAACATGGCCACAAGGG | 830
GAAATCACATCCTTTTGCAAAACCACAGGTGTTTTG | 1320
AACAGACAGGATGTGGCCTCTGCCAAAACCACCATC | 869
TGAAGTACTAGTCAAGGATGTGGTTTTACATAGCAG | 923
GAAGGAAGTGGAGACAGTAAGGGGAAACCACAAACC | 922
CTGAAAAACCGGAAGTGGGTGGTTTGAAACGTAAAT | 776
TCTGTTCTTCCTTTTCCTGTGCGGTGTGCCCCAAAC | 1530
TGTTTTCGCTCTTCCTGGCCTTGCGGGCAGCCAGGA | 1060
AAGGTGGAAAAAGGATGTGGTTCTAAGCTGGCTTCT | 735
GGGGCAGGAAGTGGAGGTTTGAAGTGGTTTAGAGTA | 799
CTCATTGACAGGAAGTCTAACCACAGGCTTAGGCCC | 1400
CGATTCCGGAGACAGGCCCCACCGTGCGGTAAACTG | 835
ATCTTACCCCGGAAATGACAACAGTGCCGCAAACTG | 906
ACCTGTGTTCTGGCAGGATGTGGTTGACCTCAGCAG | 755
TTTATCATGAATGCAGGATGTGGGCAGACTCACAGC | 691
TAAATCGGAAACTCGCCGCTCAGCCCGCAGCCGCCG | 901

Sequence | RUNX1 binding intensity
CAGAGCCAAACATGCGGAAGTGGTTACGTGTACTAG | 795
TCCCGAGAGCCGGAAGCAGCCGCAGGCCCCGCCACA | 778
AGCCCGGCTTCCGGCGCGTGCCGCTGCGGCTGCAGG | 678
CTCGTGCGTCACTTCCGCCCCGCAGACCCGCCCACT | 1050
GTTGGGGTGCGTGTAGGATGTGGTCTGGGATGATTA | 1050
AGTTGGTTCCTTCCGGTGGGTTTGTGGGCTTGGGGT | 763
AGCCAACAGGAAGCTGCAGAGACTAAACCACAGCAA | 879
GACGGCCCCAGCGGAAGTGGTTGCCTTGGTTTGCGC | 734
TACCTAGACCCTTTCCGCCCTTACCGCGGCCAGACA | 1210
CCTTTACTTCCTTTTACTTCTAACCACAGAATTAAA | 7760
TTTGAGCGGGCAGGATGTGGTGACAATGATACTGCA | 750
CCACGTCCACAAAGGAAACCGCGGCCTGCCCGGGGA | 1080
CTACCGGAAATGCAGCACCACGTAAAATGCGGTCGG | 912
ATGCCTTCTTCCAGAGGATGTGGTCGCTACTAGTGG | 725
GACTCCATTTCCCGTCGGCTCGCGGTGGGAGCGCCG | 981
ACCCAGGAGGCGGAAGTTGTGGTGAGCCGAGATCGC | 862
GTTTGAAGGGAAGTGGGTGTTGACCTGCGGGCAACT | 806
CCGGGAAGGCGGAAGCAGCAGAGACGCCGCAAGGCC | 823
AAACCAGAGGAAGTGGATTCCAACCACAAACCTCAC | 1080
TGGTTTCTCACTGGCGGATGTGGGTGGGTCGCCTCC | 723
